# The list is not random: actives were taken first. Their share in the collection is about 2.8%.
# Pol kappa inh-1: DNA polymerase kappa (human) inhibition; 400,000 tested, 0.53% active; purified Pol kappa, fluorescent DNA synthesis assay, 10 min; Potency, µM (highest dose often 107 µM), for inactives: at the top dose activity, negative = inhibition, hits mostly inhibitors; note: potency is the fitted concentration of half-maximal effect; % is set by controls: 0 for no effect and ±100 for the full control effect
#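 10 nM Pol kappa was preincubated with compounds for 15 min at room temperature. Reaction started with 50 nM (final) substrate. Fluorescence read kinetically at 0 and 10 min.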
# POLI inh: inhibitors of human DNA polymerase iota | Q9UNA4 | Pol iota fluorescent replication assay, 10 min | Potency, µM (series often up to 115 µM), for inactives: at the highest dose activity, negative = inhibition, actives largely listed as inhibitors | 390,000 tested, 1% active | AID 588590; note: potency is the fitted concentration of half-maximal effect
#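 Fluorescent replication assay read twice, at 0 min and 10 min after adding 50 nM (final) substrate. Enzyme (10 nM) and compounds were first incubated 15 min at room temperature; enzyme-free buffer wells were negative controls.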
# Pol eta inh-1: blocks human DNA polymerase eta activity | Q9Y253 | recombinant Pol eta, fluorescent DNA replication assay | Potency, µM (titrated, usually from 114 µM), for inactives: top-dose activity change, negative = inhibition, actives largely listed as inhibitors | 390,000 tested, 1.2% active | AID 588591; note: potency is the fitted concentration of half-maximal effect; % is set by controls: 0 for no effect and ±100 for the full control effect
#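 Fluorescent replication assay: 50 nM final substrate added after a 15 min room-temperature compound preincubation with 10 nM enzyme. Signal taken at 0 min and again at 10 min.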
# PI5P4K alpha inh: PI5P4K alpha (human) kinase inhibition. 330,000 tested, 1.2% active. P48426. max response, %. AID 652105. PI5P4Kalpha enzyme, ADP-Glo luminescence, 60 min; active compounds read low; active = max response of -50% or lower; inconclusive = between -30% and -50%; inactive = -30% or higher; note: value at the top dose of about 77 µM; % is set by controls: 0 for no effect and ±100 for the full control effect
# Target sequence (P48426 whole entry, looked up): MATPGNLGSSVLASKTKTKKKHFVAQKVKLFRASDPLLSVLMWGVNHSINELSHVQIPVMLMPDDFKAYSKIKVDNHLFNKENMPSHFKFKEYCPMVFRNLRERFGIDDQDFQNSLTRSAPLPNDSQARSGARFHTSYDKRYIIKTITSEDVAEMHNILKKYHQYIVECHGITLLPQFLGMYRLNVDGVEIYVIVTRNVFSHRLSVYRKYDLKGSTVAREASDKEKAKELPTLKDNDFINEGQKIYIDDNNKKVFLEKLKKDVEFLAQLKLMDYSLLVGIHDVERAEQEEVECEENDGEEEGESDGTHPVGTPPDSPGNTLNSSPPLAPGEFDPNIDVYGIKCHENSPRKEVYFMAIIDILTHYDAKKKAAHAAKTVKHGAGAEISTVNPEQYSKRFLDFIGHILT
#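 Reactions run in 0.038 M HEPES pH 7.4, 0.28 mM EGTA, 0.1% CHAPS and 5% DMSO, with PI5P4Kalpha, substrate, compound and 5 microM ATP final, one hour at room temperature. Readout is ADP-Glo luminescence.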
# WRN helicase inh: blocks human WRN helicase. Q14191. WRN helicase unwinding, fluorescent forked duplex, kinetic. Potency, µM (series often up to 114 µM), inactives show top-dose activity change, negative = inhibition, most hits filed as inhibitors. 360,000 tested, 0.46% active; note: potency is the fitted concentration of half-maximal effect; % is set by controls: 0 for no effect and ±100 for the full control effect; nearly all actives have a fitted effect of over 55% in size
#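 Enzyme (20 nM final) and test compound sit together 15 min at room temperature before substrate addition. Substrate is a single-forked duplex oligonucleotide (100 nM) labelled with fluorophore and quencher, with 2 mM ATP; helicase unwinding raises red fluorescence, read kinetically.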
# POLB inh: blocks human DNA polymerase beta activity; Potency, µM (series often up to 114 µM), without a hit: at the highest dose activity change, negative = inhibition, hits mostly inhibitors; P06746; Pol beta primer extension/strand displacement, fluorescence kinetic; 340,000 tested, 1.3% active; note: potency is the fitted concentration of half-maximal effect; % is set by controls: 0 for no effect and ±100 for the full control effect
#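 Pol beta (10 nM) was preincubated with compound for 15 min at room temperature. The reaction was then started with 50 nM substrate and read immediately and after a further 10 min at room temperature.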
# Pol kappa inh-2: confirmation of human DNA polymerase kappa inhibitors; shares compounds with Pol eta inh-1; purified Pol-kappa, fluorescent strand-displacement substrate; Potency, µM, hits mostly inhibitors; 920 tested, 76% active; AID 720501; note: potency is the fitted concentration of half-maximal effect
# Pol eta inh-2: Pol eta (human) inhibition, cherry-pick confirmation; shares compounds with Pol eta inh-1; Pol eta primer extension, TAMRA/BHQ fluorescence, 10 min; Potency, µM, hits mostly inhibitors; 2,600 tested, 64% active; AID 720502; note: potency is the fitted concentration of half-maximal effect
# Starred values were filed as active, the others as inactive; u = inconclusive; x = not tested or not shown; [ ] = dose if it differs, or a comment. Unless noted, calls come from the whole dose curve; as a rule, active = well fitted curve in the direction sought with a large enough effect; inconclusive = small, poorly fitted or top-dose-only effect, or another doubt; inactive = no such curve, though single readings can be large; an effect the other way counts as inactive or inconclusive.
SMILES,Pol kappa inh-1,POLI inh,Pol eta inh-1,PI5P4K alpha inh,WRN helicase inh,POLB inh,Pol eta inh-2,others
c1cc2c(cc1Cc1cncc(Cc3ccc4c(c3)OCO4)c1)OCO2,-3%,34%,x,x,x,x,x,
O=C(C1CC1)N1N=C(C2CCCCC2)CC1(O)C(F)(F)F (stereo unspecified),-4%,25%,-5%,9,-1%,17%,x,
CCOC(=O)c1cc2c(=O)n3cccc(C)c3nc2n(Cc2ccco2)c1=NC(=O)c1cccnc1,u,u,20µM*,-30,u,35µM*,u,
CC(=O)c1ccc(N2CCN(S(=O)(=O)c3ccc(-c4coc(C)n4)cc3)CC2)cc1,-4%[60.1 µM],u,79µM*,x,x,45µM*,u,
O=C(O)c1cc(NS(=O)(=O)c2ccc(NCc3ccccc3)c([N+](=O)[O-])c2)cc(C(=O)O)c1,-24%,-11%,16µM*,-2,-9%[11.6 µM],-20%,x,Pol kappa inh-2=u
O=C(CCN1C(=O)/C(=C\C=C\c2ccccc2)SC1=S)Nc1ccccc1C(=O)O,u,u,25µM*,u,u,38%,u,
COc1ccc(OC)c(/C=C2\S/C(=N/NC(=O)c3ccc4ccccc4c3)NC2=O)c1,-21%,-4%,20µM*,u,u,0%,x,Pol kappa inh-2=u
Cc1cc(NS(=O)(=O)c2ccc(NC(=O)COc3ccccc3[N+](=O)[O-])cc2)no1,u,35µM*,20µM*,u,u,18µM*,67*,
CC(C)c1nn2c(=O)cc(COC(=O)c3ccccc3Cl)nc2s1,-2%,30%,-15%,x,x,0%,x,
O=C(Cn1ncc(Cl)c(Cl)c1=O)N1CCOCC1,-7%,43%,-18%,1,3%,1%,x,
COc1ccc(CC(=O)Nc2cccc(S(=O)(=O)N3CCCCCC3)c2)cc1OC,-6%,12%,-9%,-5,-9%,9%,x,
CCOc1cc2ccccc2cc1C(=O)OCC(=O)Nc1ccc(Br)cc1,-14%,23%,x,x,x,x,x,
Nc1c(C=C2C=CC(=O)C=C2)c(=O)nc2sc(CC(=O)N3CCCCC3)nn12,-24%,u,40µM*,u,-9%,-19%,76*,
COc1ccc(Br)cc1CN1C(=O)c2ccccc2C1C(=O)NC1CCCCCC1 (stereo unspecified),4%,6%,-9%,x,x,14%,x,
Cc1cccn2c(=O)c3cc(C#N)c(=NC(=O)c4ccco4)n(Cc4ccco4)c3nc12,u,u,u,u,-29%[57.1 µM],14µM*,u,
Cc1cccc(C)c1NC(=O)CN(C)C(=O)c1ccc2nc[nH]c2c1,u,22µM*,u,-13,-8%[11.6 µM],x,67*,
O=C(c1cc(-c2ccco2)nc2ccccc12)N1CCN(Cc2ccccc2)CC1,-19%,u,u,-26,-2%[11.6 µM],x,x,
COc1ccc2c(Sc3ccccc3)c(C(=O)N3CCC(C)CC3)[nH]c2c1,-3%,30%,-28%,x,x,-21%,x,
CNC(=S)N(Cc1ccccc1)Cc1cccnc1,-5%,-16%[58.9 µM],-4%,-8,3%,33%,x,
COc1cccc(Nc2nn3c(=O)c4ccccc4nc3s2)c1,14%,-18%,50µM*,x,x,x,u,
c1ccc(Nc2ccnc(Nc3ccccc3)n2)cc1,4%,7%,-20%,8,-3%,-13%,x,
CC1(C)S[C@@H]2[C@H](NC(=O)[C@H](N)c3ccc(O)cc3)C(=O)N2[C@H]1C(=O)O,50µM*,u,u,5,x,0%,38*,
COc1ccc(N2CCN(C(=O)c3cnn(-c4ccc(OC)cc4)c3C3CCN(C(=O)OC(C)(C)C)CC3)CC2)cc1,-7%,41%,-24%,x,x,-10%,x,

# Screening data (PubChem BioAssay)
